Data on seven compounds can be found in PubChem BioAssay (NCI).

The panel holds about 83,000 compounds, 20% with a hit somewhere; the sample as a whole holds those more often.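 Each cell line was grown in a 96-well plate and treated with one concentration of compound for 48 hours. Values below 10 were considered active.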 A number with no mark means an inactive call. Activity calls are given as the source filed them.

What all share (assay): NCI-60 one-dose screen, 48 h (100 = growth as untreated, 0 = no growth, -100 = all killed)
Test [1] concerns SK-MEL-2 melanoma. As to conditions: 10 µM unless noted.
Test [2] deals with EKVX NSCLC. As to conditions: 10 µM unless noted.
The test system of test [3] is SN12C renal. As to conditions: 10 µM unless noted.
For test [4], the system named is UO-31 renal. Particulars: 10 µM unless noted.
The test system of test [5] is TK-10 renal. As to conditions: 10 µM unless noted.
Test [6] relates to ACHN renal. As to conditions: 10 µM unless noted.
Test [7] has as its system CAKI-1 renal. Particulars: 10 µM unless noted.
Test [8] relates to A498 renal. As to conditions: 10 µM unless noted.
The subject of test [9] is CCRF-CEM leukemia. Particulars: 10 µM unless noted.
The subject of test [10] is MOLT-4 leukemia. Particulars: 10 µM unless noted.
Test [11] has as its system SR leukemia. Particulars: 10 µM unless noted.
The test system of test [12] is RPMI-8226 leukemia. Particulars: 10 µM unless noted.
The subject of test [13] is OVCAR-8 ovarian. Particulars: 10 µM unless noted.
The test system of test [14] is OVCAR-5 ovarian. Particulars: 10 µM unless noted.
In test [15] the test system is SK-OV-3 ovarian. Particulars: 10 µM unless noted.
The subject of test [16] is IGROV1 ovarian. As to conditions: 10 µM unless noted.
Test [17] concerns OVCAR-3 ovarian. As to conditions: 10 µM unless noted.
The test system of test [18] is HS 578T breast. Particulars: 10 µM unless noted.
Test [19] has as its system NCI/ADR-RES ovarian. Particulars: 10 µM unless noted.
In test [20] the test system is OVCAR-4 ovarian. As to conditions: 10 µM.

Take `Cc1cnc(N)nc1OCCNC(=O)c1cccc(-c2ccc(S(=O)(=O)Nc3ccc4c(c3)N(C(=O)C3CC3)CCC4)cc2)c1`: the growth in test [1] was 74.4%; in test [2], 98.9%; in test [3], 79.7%; in [4] it was 77.1%; in test [5], 93.1%; in test [6], 84.9%. Also, the growth in test [7] was 77.4%; in [8], 40.2%; in test [9], 64.1%; in test [10], 37.7%; in test [11], 104%; in test [12], 42.7%. Further, the growth in [13] was 67.4%; in test [14] it was 105%; in test [15], 98.8%; in test [16], 74%; in test [17], 79.5%; in [18], 75.3%. In addition, the growth in test [19] is 102%.

For `O=C1CN(Cc2ccc(C(=O)NO)cc2)C(=O)[C@@H](Cc2ccccc2)N1`, the growth is 112% in [1]; 98.9% in test [2]; 102% in [3]; 92.9% in test [4]; 106% in test [5]; 103% in test [6]. For the same compound, the growth in test [7] is 94.1%; in test [8], 94.7%; in [9], 105%; in test [10], 101%; in test [11], 113%; in [12], 102%. Further, the growth in [13] is 95.6%; in [14], 101%; in test [15] it was 96.5%; in test [16], 106%; in test [17], 109%; in test [18], 101%. Also, the growth in [19] is 110%.

For the compound `C=CCc1nc2ccccc2s1`, the growth is 107% in [1]; 109% in test [2]; 110% in [3]; 63.6% in test [4]; 94.3% in [5]; 101% in [6]. In addition, the growth was 98.3% in test [7]; 108% in test [8]; 84.1% in test [9]; 89.1% in test [10]; 98.9% in test [11]; 92.4% in [12]. Besides, the growth is 98% in test [13]; 101% in [14]; 110% in [15]; 74.6% in test [16]; 114% in [17]; 102% in test [18]. The growth in [19] was 111%.

`CCc1ccc(C2=C/C(=C/c3ccccc3)C(=O)N2CCc2ccc(S(N)(=O)=O)cc2)cc1`: the growth in [1] is 104%; in [2] it was 96.3%; in test [3] it was 101%; in [4], 68.4%; in test [5] it was 122%; in test [6], 99%. Further, the growth in [7] was 67.8%; in [8], 88.7%; in test [9] it was 106%; in test [10] it was 97%; in test [11] it was 96.9%; in [12] it was 110%. The growth in test [13] was 100%; in test [14] it was 109%; in test [20], 103%; in [16] it was 91.4%; in test [17] it was 109%; in test [19], 104%.

Turning to `CC(=O)OC[C@]12CC[C@@H]([C@@H](C)C(N)=O)[C@@H]1[C@H]1CC[C@@H]3[C@@]4(C)CC[C@H](OC(C)=O)C(C)(C)[C@@H]4CC[C@@]3(C)[C@]1(C)CC2`, the growth was -77.6% [100 µM] (active) in [1]; -25.2% [100 µM] (active) in test [2]; -91.6% [100 µM] (active) in [3]; -97.5% [100 µM] (active) in [4]; -35.4% [100 µM] (active) in [5]; -75.7% [100 µM] (active) in [6]. For the same compound, the growth in test [7] is -45.8% [100 µM] (active); in test [8], -81.7% [100 µM] (active); in [9] it was -12.4% [100 µM] (active); in test [10] it was -29.1% [100 µM] (active); in test [11] it was 10.8% [100 µM]; in [12] it was -18.3% [100 µM] (active). The growth in test [13] is -31.7% [100 µM] (active); in [14] it was -77.4% [100 µM] (active); in test [15], -11.9% [100 µM] (active); in test [16], -71.3% [100 µM] (active); in test [17], -76.2% [100 µM] (active); in test [18] it was -33% [100 µM] (active). For the same compound, in test [19], the growth was -57.3% [100 µM] (active).

Consider `O=[N+]([O-])c1ccc(O)c(-c2nc3ccccc3s2)c1`, for which the growth in [1] is 99%; in test [2], 83.6%; in [3] it was 64.9%; in test [4], 43.5%; in test [5] it was 82.4%; in [6] it was 85.6%. Further, the growth was 73% in [7]; 42.6% in [8]; 77.3% in [9]; 65.3% in test [10]; 84.5% in test [11]; 51.1% in test [12]. Further, the growth in test [13] is 92%; in [14], 112%; in test [15], 81.2%; in [16], 70%; in test [17], 47.9%; in test [18], 67.3%. Further, the growth in test [19] is 82.8%.

For `C=C(C)[C@@H]1CC[C@]2(C)[C@H](CC[C@@H]3[C@@H]([C@@](C)(O)CCC=C(C)C)CC[C@]32C)[C@@]1(C)CCC(=O)O`, the growth in [1] was -41.6% [100 µM] (active); in test [2] it was 8.69% [100 µM] (active); in test [3], -64.2% [100 µM] (active); in [4], -93.1% [100 µM] (active); in test [5], 18.1% [100 µM]; in test [6] it was 6.72% [100 µM] (active). The growth in test [7] is 2.11% [100 µM] (active); in test [8], -20.2% [100 µM] (active); in test [9], 0.565% [100 µM] (active); in test [10], -0.176% [100 µM] (active); in test [11] it was 21.4% [100 µM]; in test [12], 0.565% [100 µM] (active). For the same compound, the growth in test [13] was 14.8% [100 µM]; in test [14], 3.52% [100 µM] (active); in [15], 18.4% [100 µM]; in test [16], -24.2% [100 µM] (active); in test [17], -70.2% [100 µM] (active); in test [18], -16.7% [100 µM] (active). Also, in test [19], the growth is 6.42% [100 µM] (active).
